Source: PubChem BioAssay
Shown are actives, neighbours in structure and some others; about 6.2% of the full set was active somewhere.
Gal4-VP16 FLuc – Gal4-VP16 reporter inhibition counter-screen; Drosophila S2 Gal4-VP16 UAS-luciferase, luminescence, 20 h; Potency, µM (series often up to 53.6 µM), usual class: inhibitors; 310,000 compounds, 3.5% hits;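 note: Gal4-VP16 expression switched on by copper sulfate through the metallothionein promoter; nearly all actives have a fitted effect of over 50% in size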
RORgamma inh – ROR gamma (mouse) transcription inhibition; P51450; Drosophila S2 Gal4-RORgamma UAS-luciferase reporter, 20 h; Potency, µM (doses to about 53.6 µM), most hits filed as inhibitors; 310,000 compounds, 5.4% hits; AID 2551; note: nearly all actives have a fitted effect of over 60% in size
Target sequence (P51450 whole entry, looked up, the tested form may be a part): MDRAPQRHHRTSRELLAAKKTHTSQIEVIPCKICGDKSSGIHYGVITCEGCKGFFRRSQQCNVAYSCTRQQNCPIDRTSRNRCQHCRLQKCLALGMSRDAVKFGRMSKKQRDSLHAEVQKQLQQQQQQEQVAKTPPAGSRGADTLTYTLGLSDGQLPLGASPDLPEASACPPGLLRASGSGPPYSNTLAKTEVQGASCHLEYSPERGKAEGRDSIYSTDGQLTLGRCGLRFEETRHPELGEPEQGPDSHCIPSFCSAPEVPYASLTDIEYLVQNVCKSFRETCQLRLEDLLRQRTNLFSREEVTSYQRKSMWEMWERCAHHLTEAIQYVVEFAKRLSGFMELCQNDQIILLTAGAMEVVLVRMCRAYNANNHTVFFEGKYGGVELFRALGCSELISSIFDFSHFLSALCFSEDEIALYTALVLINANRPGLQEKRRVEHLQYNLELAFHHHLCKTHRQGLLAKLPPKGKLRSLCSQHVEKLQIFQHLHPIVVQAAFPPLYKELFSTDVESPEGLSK
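Stable Schneider cell line, Gal4 DNA-binding domain fused to ROR gamma, UAS-luciferase. Cmpd 1 hr RT → CuSO4 700 uM final → 20 hr RT → luciferase reagent 10 min → luminescence.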
Luc counter – Kinase-Glo luciferase inhibition (counter-screen). Kinase-Glo luciferase, ATP luminescence, 8 min. 200,000 compounds, 0.28% hits. Potency, µM (top dose mostly 38.3 µM), usual class: inhibitors; note: nearly all actives have a fitted effect of over 60% in size
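Kinase-Glo luciferase light output from ATP and luciferin was measured with 10 uM ATP, within the enzyme's linear range. Buffer: 50 mM imidazole pH 7.2, 50 mM KCl, 7 mM MgCl2, 0.01% Tween 20, 0.05% BSA; luminescence read after 8 min at ambient temperature.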
A number is an active result; - = inactive; ? = inconclusive; . = not tested or not shown; [ ] = dose if it differs, or a comment. Calls come from the whole dose curve; as a rule, active = well fitted curve in the direction sought with a large enough effect; inconclusive = small, poorly fitted or top-dose-only effect, or another doubt; inactive = no such curve, though single readings can be large; an effect the other way counts as inactive or inconclusive.

SMILES | Gal4-VP16 FLuc | RORgamma inh | Luc counter
O=C(Nc1ccc2ccccc2c1)c1onc2c1CCCC2 | ? | 14µM | -
COc1ccc(C(=O)Nn2c(CC(C)C)nc3cc(Cl)ccc3c2=O)c(OC)c1 | - | - | .
CCOC(=O)COc1ccccc1/C=C\[N+](=O)[O-] | 3.5µM | 16µM | -
COc1cc(S(=O)(=O)NCc2ccc(F)cc2)ccc1-n1cnnn1 | - | - | .
CSc1sc(C(=O)NNC(C)=O)c2c1C=CCC2 | - | - | .
Nc1nonc1N/N=C\c1ccccc1 | - | - | .
COc1ccc(CCNC(=O)Cc2ccc(OCc3ccccc3)c(OC)c2[N+](=O)[O-])cc1OCc1ccccc1 | 3.16µM | ? | -
CCNc1ccc(Br)cc(C(=O)/C=C/c2ccc(Cl)cc2)c1=O | ? | - | -
COc1ccc(-c2c(O)c3c(OC)c4c(cc3oc2=O)OC(C)(C)C=C4)cc1 | - | - | -
COc1ccccc1/C=C/C(=O)c1ccccc1 | - | ? | .
COc1ccc(OCC(=O)N/N=C(\C)c2cc3ccccc3o2)cc1 | - | - | -
COc1ccc(C(NC=O)c2cc(OC)c(OC)cc2Br)cc1OC (stereo not given) | - | - | -
O=C(NCCc1ccc2c(c1)OCCO2)c1cccc(F)c1 | ? | ? | -
O=C(/C=C/c1ccccc1)NC(=S)Nc1ccc(CN2CCOCC2)cc1 | ? | 3.98µM | -
CC1=CC(C)(C)N(C(=O)CN2C(=O)CCC2=O)c2ccccc21 | - | - | -
CC(C)(C)c1cc(OC(=O)C2CCCC2)ccc1O | 11.2µM | ? | .
CCC(=O)Nc1ccc(N2CCCCC2)cc1 | - | ? | -
CCS(=O)(=O)c1nc(S(=O)(=O)c2ccc(Cl)cc2)c(N2CCC(O)CC2)s1 | - | - | .
c1ccc(-c2noc(-c3ccc4ccccc4c3)n2)nc1 | 2.2µM | 2.5µM | 10µM
COc1ccc(/C=C/C(=O)O)cc1S(=O)(=O)N1CCC(C)CC1 | - | - | .
O=C(CCC(=O)NNC(=O)Cc1ccccc1)NCc1ccccc1 | - | - | -
CCOc1ccc(S(=O)(=O)N2CCN(C)CC2)cc1NC(=O)c1ccccc1F | ? | 3.98µM | .
CCC[n+]1cn(/C(C(=S)Nc2cccc(Cl)c2C)=C(/[O-])c2ccc(OC)c(OC)c2)c2ccccc21 | ? | 14µM | -
O=C(O)c1cc(N=Nc2ccc(-c3ccc(N=Nc4ccc(O)c(C(=O)O)c4)cc3)cc2)ccc1O | - | - | .
Cn1cccc1/C=N\NC(=O)c1cncc(Br)c1 | ? | 13µM | .
SMILES | Gal4-VP16 FLuc | RORgamma inh | Luc counter
O=C(N/N=C/C=C\c1ccco1)c1cccs1 | ? | ? | -
CCN(CC)P(=O)(c1ccccc1)c1c(C)nc2ccccn12 (stereo not given) | - | - | .
COC(=O)CC[C@H](N)C(=O)O | - | - | .
CCOc1ccc(Nc2nc(NCCN3CCOCC3)nc(OC)n2)cc1 | - | - | -
CC(C)C[C@H](NC(=O)[C@H](CO)NC(=O)[C@H](C)NC(=O)[C@H](CCCN=C(N)N)NC(=O)[C@H](CCCN=C(N)N)NC(=O)[C@@H](N)CC(C)C)C(=O)NCC(=O)O | - | - | .
CCC(C)C(=O)N1c2ccccc2C(=C2SC(C(=O)OC)=C(C(=O)OC)S2)C(=S)C1(C)C (stereo not given) | - | - | -
Cc1ccc(/C=c2/sc3n(c2=O)CCCN=3)o1 | ? | 7.08µM | -
CCOC(=O)c1nc(N/N=C/c2ccccc2)sc1Br | ? | 18µM | .
CCOC(=O)C1CCN(CC(=O)Nc2c(C(=O)OC)[nH]c3ccccc23)CC1 | - | - | -
O=S(=O)(Nc1cccc2cccnc12)c1ccccc1O | 3.2µM | 2µM | .
Cc1ccccc1C(=O)N/N=C1\SCC(=O)N1Cc1ccco1 | ? | - | -
c1ccc(-c2[nH]ncc2-c2ccnc3ccccc23)nc1 | 3.2µM | 2µM | .
CC(=O)N1CCOc2ccc(S(=O)(=O)N3CC(C)CC(C)C3)cc21 (stereo not given) | - | - | .
Cc1ccc(NC(=O)CC2S/C(=N/N=C/C=C/c3ccccc3)NC2=O)cc1Cl (stereo not given) | 4µM | 4µM | -
CCCOC(=O)Nc1cccc(C(C)=O)c1 | - | - | -
